The record followed here is the supplement of paper PMC12494721.

Structures can show the parent of a compound that is named as a salt.

The test system of this assay is Escherichia coli IAI1. Description: growth (OD595) fold change vs plate DMSO controls (fold change (ratio)); higher = more growth. To be noted: incubation time: 27 h, anaerobic, 37 °C. In short, it runs like this: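 To obtain OD, 595 nm absorbance readings were blank-subtracted, corrected for compound background using 20 µM compound solutions in water, and multiplied by a calibration factor of 5. They came from 96-well mGAM cultures grown anaerobically for 27 h at 37 °C and shaken before reading. Growth is the fold change relative to the median of plate DMSO controls. Two biological replicates were averaged, and fold changes above 1.5 were set to NA.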
Turning to `CC(=O)S[C@@H]1CC2=CC(=O)CC[C@]2(C)[C@H]2CC[C@@]3(C)[C@@H](CC[C@@]34CCC(=O)O4)[C@H]12` [Spironolactone] (20 µM), the growth was 0.915. As for `COC(=O)C1=C(C)NC(C)=C(C(=O)OCCN2CCN(C(c3ccccc3)c3ccccc3)CC2)C1c1cccc([N+](=O)[O-])c1` (centres undefined) [Manidipine Dihydrochloride] (20 µM), the growth was 1.01. The value for `CC(=O)NS(=O)(=O)c1ccc(NC(=O)c2ccccc2C(=O)O)cc1` [Phthalylsulfacetamide] (20 µM) was 0.995; that for `CN(C/C=C/C#CC(C)(C)C)Cc1cccc2ccccc12` [Terbinafine] (20 µM) was 1.2. `Nc1nc2[nH]cnc2c(=S)[nH]1` [Tioguanine] (20 µM): the growth is 0.969.

`CC(=O)OCC(=O)[C@@]12N=C(C)O[C@@H]1C[C@H]1[C@@H]3CCC4=CC(=O)C=C[C@]4(C)[C@H]3[C@@H](O)C[C@@]12C` [Deflazacort] (20 µM): the growth was found to be 0.976. The value for `CCCCOCCOCCOCc1cc2c(cc1CCC)OCO2` [Piperonyl butoxide] (20 µM) was 1.09; that for `O=C(Cn1ccnc1[N+](=O)[O-])NCCO` [Etanidazole] (20 µM) was 1.01. In the case of `CCN(CC)CCNC(=O)c1cc(Cl)c(N)cc1OC` [Metoclopramide monohydrochloride] (20 µM), the growth is 1.01.

Regarding `CCN(CC)CCNC(C(=O)OCCC(C)C)c1ccccc1` (centres undefined) [Camylofine chlorhydrate] (20 µM), the growth turned out to be 0.997. As to `Cc1cc(C)nc(NS(=O)(=O)c2ccc(N)cc2)n1` [Sulfamethazine sodium salt] (20 µM), the growth turned out to be 0.957.

In the case of `C/C(O)=C(\C#N)C(=O)Nc1ccc(C(F)(F)F)cc1` [Teriflunomide] (20 µM), the growth was found to be 1.02. As for `NC[C@@H]1O[C@@H](O[C@H]2[C@H](O)[C@@H](O[C@H]3O[C@H](CO)[C@@H](O)[C@H](N)[C@H]3O)[C@H](N)C[C@@H]2N)[C@@H](O)[C@H](O)[C@H]1O` [Kanamycin A sulfate] (20 µM), the figure is 1.02. Regarding `CN[C@@H]1[C@H](O)[C@H](NC)[C@H]2O[C@@]3(O)C(=O)C[C@@H](C)O[C@H]3O[C@@H]2[C@H]1O` [Spectinomycin dihydrochloride] (20 µM), the growth stood at 0.864. As for `CCOC(=O)c1ccc(C#Cc2ccc3c(c2)C(C)(C)CCS3)nc1` [Tazarotene] (20 µM), the growth came to 0.951.

For the molecule `CCCOc1ccc2[nH]c(NC(=O)OC)nc2c1` [Oxibendazol] (20 µM), the growth was determined as 0.999. For `CCN(CCCc1ccccc1)CCCc1ccccc1` [Alverine citrate salt] (20 µM), the growth came out at 1.01. As for `CO[C@@H]1[C@@H](OC(N)=O)[C@@H](O)[C@H](Oc2ccc3c(O)c(NC(=O)c4ccc(O)c(CC=C(C)C)c4)c(=O)oc3c2C)OC1(C)C` [Novobiocin sodium salt] (20 µM), the figure is 0.922; as for `CCOC(N)=O` [Urethane] (20 µM), 1.05; as for `CCN1CCN(C(=O)N[C@@H](C(=O)N[C@@H]2C(=O)N3[C@@H]2SC(C)(C)[C@@H]3C(=O)O)c2ccccc2)C(=O)C1=O` [Piperacillin sodium salt] (20 µM), 0.563.

`CC1CCc2cc(F)cc3c(=O)c(C(=O)O)cn1c23` (centres undefined) [Flumequine] (20 µM): the growth is 0.0532. In the case of `CO/N=C1\CN(c2nc3c(cc2F)c(=O)c(C(=O)O)cn3C2CC2)CC1CN` (centres undefined) [Gemifloxacin mesylate] (20 µM), the growth was found to be 0.0388. As for `C=CCOc1ccc(CC(=O)O)cc1Cl` [Alclofenac] (20 µM), the figure is 1.06; as for `C[C@]12CC[C@H]3[C@@H](CCC4=CC(=O)CC[C@@]43C)[C@@H]1CC[C@@H]2C(=O)CO` [Deoxycorticosterone] (20 µM), 1.09. For `CCCC(CCC)C(=O)O[C@H]1C[C@H]2CC[C@@H](C1)[N+]2(C)C` [Anisotropine Methylbromide] (20 µM), the growth was found to be 1.07.

In the case of `Cc1cn(-c2cc(NC(=O)c3ccc(C)c(Nc4nccc(-c5cccnc5)n4)c3)cc(C(F)(F)F)c2)cn1` [Nilotinib] (20 µM), the growth was found to be 1.07. Turning to `OCCN1CCN(CC/C=C2/c3ccccc3Sc3ccc(C(F)(F)F)cc32)CC1` [Flupentixol dihydrochloride cis-(Z)] (20 µM), the growth turned out to be 0.959. With `N#Cc1cc(NC(=O)C(=O)O)c(Cl)c(NC(=O)C(=O)O)c1` [Lodoxamide] (20 µM), the growth came out at 1.15. As for `O=P(O)(O)C(Cl)(Cl)P(=O)(O)O` [Clodronate disodium] (20 µM), the growth was 1.03.
